Target: T1, Eip93f (Drosophila melanogaster, UniProt Q9VD60 752-830)
T1 sequence: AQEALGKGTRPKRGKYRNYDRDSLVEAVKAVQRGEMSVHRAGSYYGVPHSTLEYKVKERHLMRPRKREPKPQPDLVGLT
Experiment: FP; 33 mM phosphate pH 7.0, 90 mM NaCl, 0.01% Tween 20, 0.1 mM DTT, 0.5% agarose; room temperature
Conditions: tags: N-GST (pGEX-6P-1, kept); dsDNA, one strand shown

| Sequence | binding signal | Kd |
| --- | --- | --- |
| CATAGCCTAAAATCG | 1.82 Kd / Kd of best base at the position | – |
| CATAGCCGAAAATCC | 1.04 Kd / Kd of best base at the position | – |
| CATAGCCAAAAATCG | 1.28 Kd / Kd of best base at the position | – |
| CATAGCCGAATATCG | 2.21 Kd / Kd of best base at the position | – |
| CATAGCCGAAAGTCG | 2.41 Kd / Kd of best base at the position | – |
| CATAGCCGAAAATCG | – | ~0.0145 µM |
| AATAGCCGAAAATCG | 1.22 Kd / Kd of best base at the position | – |
| GATAGCCGAAAATCG | 1.29 Kd / Kd of best base at the position | – |
| CGTAGCCGAAAATCG | 1.39 Kd / Kd of best base at the position | – |
| CATAGCCGAAAAACG | 1.54 Kd / Kd of best base at the position | – |
| CATAGCCGCAAATCG | 20 Kd / Kd of best base at the position | – |
| CATAGACGAAAATCG | 3.01 Kd / Kd of best base at the position | – |
| CATAGCCGAAAATAG | 1.65 Kd / Kd of best base at the position | – |
| CATAGCCGAAAATTG | 1.35 Kd / Kd of best base at the position | – |
| CATAGCCGAAGATCG | 9.46 Kd / Kd of best base at the position | – |
| CATAGCCGAAAATCA | 1.07 Kd / Kd of best base at the position | – |
| CATTGCCGAAAATCG | 1.02 Kd / Kd of best base at the position | – |
| CATAGCCGAAAATCT | 1.07 Kd / Kd of best base at the position | – |
| CATAGCCGAAAAGCG | 1.89 Kd / Kd of best base at the position | – |
| CATAGCCGAAAATGG | 1.42 Kd / Kd of best base at the position | – |

| Sequence | binding signal | Kd |
| --- | --- | --- |
| CACAGCCGAAAATCG | 1.26 Kd / Kd of best base at the position | – |
| CATAGCTGAAAATCG | 4.47 Kd / Kd of best base at the position | – |
| CATAGCCGAACATCG | 5.65 Kd / Kd of best base at the position | – |
| CATAACCGAAAATCG | 1.73 Kd / Kd of best base at the position | – |
| CATAGCCCAAAATCG | 1.29 Kd / Kd of best base at the position | – |
| CATGGCCGAAAATCG | 1.39 Kd / Kd of best base at the position | – |
| CCTAGCCGAAAATCG | 1.59 Kd / Kd of best base at the position | – |
| CTTAGCCGAAAATCG | 1.14 Kd / Kd of best base at the position | – |
| CATAGCGGAAAATCG | 16.4 Kd / Kd of best base at the position | – |
| CAAAGCCGAAAATCG | 1.57 Kd / Kd of best base at the position | – |
| CATATCCGAAAATCG | 1.8 Kd / Kd of best base at the position | – |
| CATAGTCGAAAATCG | 1.92 Kd / Kd of best base at the position | – |
| CATACCCGAAAATCG | 1.36 Kd / Kd of best base at the position | – |
| CATAGGCGAAAATCG | 3.03 Kd / Kd of best base at the position | – |
| CATAGCAGAAAATCG | 23.3 Kd / Kd of best base at the position | – |
| TATAGCCGAAAATCG | 1.35 Kd / Kd of best base at the position | – |
| CATAGCCGACAATCG | 20.2 Kd / Kd of best base at the position | – |
| CATAGCCGATAATCG | 12.1 Kd / Kd of best base at the position | – |
| CATAGCCGGAAATCG | 7 Kd / Kd of best base at the position | – |
| CATAGCCGAAACTCG | 2.54 Kd / Kd of best base at the position | – |

Reference: article PMC5913336, “True equilibrium measurement of transcription factor-DNA binding affinities using automated polarization microscopy”
